Screening results: PubChem, National Center for Advancing Translational Sciences (NCATS)
Rows were chosen to be rich in hits. Some 3.3% of all compounds tested hit in one or more screens of this group.
WRN inhibitor: qHTS for Inhibitors of WRN Helicase; WRN helicase unwinding, fluorescent forked duplex, kinetic; Potency, µM (highest dose often 114 µM), for inactives: at the highest dose activity change, negative = inhibition, actives largely listed as inhibitors; 360,000 compounds, 0.46% hits; further: potency means the concentration at half of the fitted maximal effect; nearly all actives have a fitted effect of over 55% in size
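Primary qHTS, 1536-well format. 20 nM WRN + compound, 15 min RT; start with 100 nM forked fluorophore/quencher duplex, 2 mM ATP (final); kinetic read ex 525/em 598 nm.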
USP2a block: qHTS Assay for Inhibitors of Ubiquitin-specific Protease USP2a Using CHOP2 as the Reporter. Ubiquitin carboxyl-terminal hydrolase 2 (Homo sapiens), O75604. USP2 core, Ub-CHOP2 coupled fluorogenic reporter, 485/531. Potency, µM (series often up to 38.3 µM), inactives show at the highest dose activity change, negative = inhibition, usual class: inhibitors. 330,000 compounds, 0.01% hits. AID 463254, 2010;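 further: potency means the concentration at half of the fitted maximal effect; plate controls were DMSO wells for no effect and full inhibition by NEM control for full effect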
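Cell-free coupled assay: 10nM USP2 core preincubated 30min RT with compound in Tris-HCl pH 8.0/CaCl2/CHAPS buffer, then 25nM Ub-CHOP2 and 25nM reporter substrate; fluorescence (Ex 485/Em 531) read after 60min RT, normalized to NEM inhibition, concentration-response curves fitted.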
USP1-UAF1 inh: Inhibitors of USP1/UAF1: Primary Screen; 390,000 compounds, 0.23% hits; Ubiquitin carboxyl-terminal hydrolase 1 (Homo sapiens), O94782; Potency, µM (top dose mostly 57.1 µM), for the others: at the highest dose activity change, negative = inhibition, hits mostly inhibitors; recombinant USP1/UAF1, Ub-Rhodamine cleavage fluorescence; AID 743255, 2014; further: potency means the concentration at half of the fitted maximal effect; nearly all actives have a fitted effect of over 60% in size
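USP1/UAF1 complex at 1 nM was preincubated with compound for 15 min at room temperature, then Ub-Rho substrate (150nM final) was added. Fluorescence (480/540 nm) was read kinetically, 6 reads every 60 seconds.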
PLK1 PBD block: qHTS for Inhibitors of PLK1-PDB (polo-like kinase 1 - polo-box domain): Primary Screen. Serine/threonine-protein kinase PLK1 (Homo sapiens), P53350. Plk1 PBD binding of FITC phosphopeptide, fluorescence polarization. Potency, µM, for the others: max response, negative = inhibition, most hits filed as inhibitors. 360,000 compounds, 2.8% hits. AID 720504, 2013; further: potency means the concentration at half of the fitted maximal effect; series mostly up to about 57 µM; nearly all actives have a fitted effect of over 65% in size
PI5P4Ka inh: qHTS for Inhibitors of phosphatidylinositol 5-phosphate 4-kinase (PI5P4K) | PI5P4Kalpha enzyme, ADP-Glo luminescence, 60 min; stronger effect = lower value | max response, % | 330,000 compounds, 1.2% hits; active means max response of -50% or lower; inconclusive means between -30% and -50%; inactive means -30% or higher; further: value at the top dose of about 77 µM
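Controls without substrate or without enzyme flank wells where PI5P4Kalpha converts substrate using 5 microM ATP (final). Incubation lasts 60 minutes at room temperature; ADP formed is read by ADP-Glo luminescence.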
Starred values were filed as active, the others as inactive; ? = inconclusive; · = no result given; [ ] = another dose, or the depositor's remark. Unless noted, the call rests on the fitted dose curve; in most records, active means well fitted curve in the direction sought with a large enough effect; inconclusive means small, poorly fitted or top-dose-only effect, or another doubt; inactive means no such curve, though single readings can be large; an effect the other way counts as inactive or inconclusive. Unless noted, on the % scale 0 is the no-effect control and ±100 the full control effect.

SMILES	WRN inhibitor	USP2a block	USP1-UAF1 inh	PLK1 PBD block	PI5P4Ka inh
Cc1ccc2[nH]c(O)c(N=NC(=O)c3ccc(NS(=O)(=O)c4cccs4)cc3)c2c1	-31%[57.1 µM]	0%	-21%	-17%	-56*
Cc1c(Br)c([N+](=O)[O-])nn1CC(=O)NCc1ccccc1	-1%	3%	-24%	12µM*	?
Cc1ccc(NC(=O)CSc2ccc(C(N)=O)cc2[N+](=O)[O-])cc1C	?	2%	-16%	3µM*	?
COc1ccc2oc(-c3ccc(C)c(NC(=O)c4ccc(N5CCCCC5)c([N+](=O)[O-])c4)c3)nc2c1	·	·	-24%	·	·
Cc1c(CNCCCc2ccccc2)c(C(=O)O)c(C)n1Cc1ccc(Cl)cc1	·	·	-12%	·	·
Cc1cc(C)n(-c2cc(C(=O)O)cc(C(=O)O)c2)n1	0%	-1%	-21%	-7%	1
CCc1c(C)sc2c1CCN(Cc1ccccc1F)C2c1ccccc1 (stereo not given)	·	·	-29%	·	·
Cc1c(CCC(=O)NCc2cccc(Cl)c2)c(=O)oc2c(C)c(O)ccc12	·	·	-23%	·	·
COc1ccc(NC(=O)C2(c3cccs3)CCOCC2)cc1Cl	·	·	-27%	·	·
COCCOc1ccc(C(F)(F)F)cc1Nc1nc2ccccc2o1	-6%	1%	-26%	6.7µM*	1
CCOC(=O)c1sc(NC(=S)NC(=O)CC(C)C)cc1C	-9%	-11%	-1%	27µM*	-2
Cc1cccc(NC2=NCC(=O)N2Cc2cccs2)c1	50µM*	-1%	-16%	-16%	0
O=C(NCc1ccccc1OC(F)(F)F)C1CCC(=O)N(Cc2ccccn2)C1 (stereo not given)	3%	-1%	-26%	12µM*	-29
COc1ccc(C(=O)Nc2ccc(NC(=O)c3cccs3)cc2)cc1Cl	2%	2%	-20%	3.8µM*	?
C=CC1C(N2CCOCC2)C(C)(C)S1(=O)=O (stereo not given)	5%	5%	3%	9.5µM*	?
Cc1cccc(S(=O)(=O)c2cn(C)c3cc(N4CCN(c5ccccc5)CC4)c(F)cc3c2=O)c1	·	·	-14%	·	·
COc1cccc(C(=O)Nc2nc(-c3nnn(-c4ccccc4C(F)(F)F)c3C)ns2)c1	·	·	4%	·	·
C=CCOc1c(CNc2ccc3[nH]c(=O)[nH]c3c2)cccc1OC	1%	0%	-20%	27µM*	-23
COc1ccc(C(=O)Nc2ccc(-c3nc4ncccc4o3)cc2C)cc1Br	·	·	-9%	·	·
COc1ccc2c(=O)c3c(=O)n(Cc4ccco4)c(-c4ccco4)nc3oc2c1	45µM*	4%	-21%	?	·
O=C(Nc1ccc(C(=O)N2CCN(c3cccc(Cl)c3)CC2)cc1)c1nsc2ccccc12	·	·	-11%	·	·
O=C(Nc1nc2ccccc2s1)c1cc(-c2ccco2)nc2ccccc12	50µM*	0%	-23%	-22%	-16
COC(=O)CC#N	4%	0%	-9%	-9%	4
Oc1ccc(N=Cc2ccc(OCc3ccccc3)cc2)cc1	-19%	2%	2.8µM*	?	?
O=C(NCCCc1ccccc1)c1cccc(NC(=O)C2CC2)c1	5%	·	-18%	-13%	-4
SMILES	WRN inhibitor	USP2a block	USP1-UAF1 inh	PLK1 PBD block	PI5P4Ka inh
Cn1c(=O)c2c(ncn2Cc2ccccc2)n(C)c1=O	4%	2%	-29%	27µM*	-20
CCOc1ccc(N2CC(c3nc4ccccc4n3CCCOc3ccccc3OC)CC2=O)cc1 (stereo not given)	·	·	-3%	·	·
COc1ccc(NC(=O)Nc2ccccc2OCc2cc(=O)n3ccccc3n2)c(OC)c1	·	·	-27%	·	·
Cc1cc(S(=O)(=O)ON2C(=O)c3ccccc3C2=O)ccc1F	-6%	2%	-14%	6.7µM*	-17
O=C(NCCc1c[nH]c2ccccc12)/C(=C\c1cccs1)NC(=O)c1ccccc1	-3%	2%	-19%	27µM*	2
CC1CCCCN1C(=O)CSc1n[nH]c(-c2ccccc2)n1 (stereo not given)	·	·	-15%	·	·
Cc1cccc(N2C(=O)CSC23C(=O)N(Cc2cccc(C(F)(F)F)c2)c2ccccc23)c1 (stereo not given)	·	·	-23%	·	·
O=C(O)Cn1cc(/C=N/NC(=O)c2cc3cc(Br)ccc3o2)c2ccccc21	?	0%	-7%	-2%	-75*
CCOc1ccc(Cl)cc1S(=O)(=O)n1nnc2ccccc21	5%	-3%	-20%	27µM*	-21
CS(=O)(=O)c1ccc(-n2nnc3ccccc32)c([N+](=O)[O-])c1	-2%	-1%	-13%	-7%	-1
COc1cc(C2CC(=O)N(Cc3ccc(F)cc3)c3ccccc3S2)cc(OC)c1OC (stereo not given)	·	·	-24%	·	·
CNC(=S)NCCc1cc2c(OC)ccc(OC)c2[nH]c1=O	4%	5%	-15%	19µM*	-18
COc1ccc(/C=C/C(=O)Nc2c(C(=O)O)[nH]c3ccccc23)cc1OC	-4%	3%	-19%	27µM*	?
CC(=O)Nc1ccc(C(=O)NCCCSc2ccccc2)cc1	4%	·	-16%	3%	3
CC(C)Oc1ccc(CNC(=O)CCn2c(=O)c3cccn3c3ccc(F)cc32)cc1	·	·	2%	·	·
COC(=O)c1ccccc1NC(=O)NCc1ccncc1	2%	4%	-21%	21µM*	2
Cn1c(=O)c(=O)n(C)c2cc(N3CCCC3)c(NS(=O)(=O)c3ccc(F)cc3)cc21	0%	3%	-13%	-9%	-3
COc1ccc(NCc2cccn2-c2nnc(N3CCCCC3)s2)cc1OC	·	·	-26%	·	·
Cc1ccc(NC(=O)c2nnn(CC(=O)Nc3ccc(C)c(Cl)c3)c2N)c(C)c1	·	·	-16%	·	·
CCOc1ccccc1N1CC(C(=O)N2CCc3ccccc3C2)CC1=O (stereo not given)	8%	0%	-16%	3.4µM*	?
